# Assay results as given in PubChem BioAssay AID1159580 (chemical genetic matrix, 2015).
# In all, about 5,500 compounds went through this assay and about 2,000 (36%) were called active. Another 18% or so got no clear call; they are omitted. The list shows a part of the results. Unmarked numbers belong to inactive results. No stated cut-off is given here; in the data, active means normalized growth mostly below about 0.91 (no sharp cut-off); inconclusive means no clear call, values can overlap the other calls; inactive means mostly above about 0.92.
# Experiment: chemical genetic growth profiling, strain panel (AID 1159580);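 further: tested at 20 µM; growth read once vehicle control cultures reached saturation at 30 °C; 1 = growth at the plate median or of vehicle wells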
# Conditions: growth OD
# [1] = S. cerevisiae deletion strains, locus YAL013W, strain DEP1, stronger effect = lower value
# [2] = S. cerevisiae deletion strains, locus YBR229C, strain ROT2, stronger effect = lower value
# [3] = S. cerevisiae deletion strains, locus YDL101C, strain DUN1, stronger effect = lower value
# [4] = S. cerevisiae deletion strains, locus YDL134C, strain PPH21, stronger effect = lower value
# [5] = S. cerevisiae deletion strains, locus YDR150W, strain NUM1, stronger effect = lower value
# [6] = S. cerevisiae deletion strains, locus YEL061C, strain CIN8, stronger effect = lower value
# [7] = S. cerevisiae deletion strains, locus YGR078C, strain PAC10, stronger effect = lower value
# [8] = S. cerevisiae deletion strains, locus YGR229C, strain SMI1, stronger effect = lower value
# [9] = S. cerevisiae deletion strains, locus YHR030C, strain SLT2, stronger effect = lower value
# [10] = S. cerevisiae deletion strains, locus YHR087W, strain rtc3, stronger effect = lower value
# [11] = S. cerevisiae deletion strains, locus YJR043C, strain POL32, stronger effect = lower value
# [12] = S. cerevisiae deletion strains, locus YJR075W, strain HOC1, stronger effect = lower value
# [13] = S. cerevisiae deletion strains, locus YLR039C, strain RIC1, stronger effect = lower value
# [14] = S. cerevisiae deletion strains, locus YLR058C, strain SHM2 (second series), stronger effect = lower value
# [15] = S. cerevisiae deletion strains, locus YLR085C, strain ARP6, stronger effect = lower value
# [16] = S. cerevisiae deletion strains, locus YLR262C, strain YPT6, stronger effect = lower value
# [17] = S. cerevisiae deletion strains, locus YML094W, strain GIM5, stronger effect = lower value
# [18] = S. cerevisiae deletion strains, locus YMR219W, strain ESC1, stronger effect = lower value
# [19] = S. cerevisiae deletion strains, locus YMR263W, strain SAP30, stronger effect = lower value
# [20] = S. cerevisiae deletion strains, locus YNL153C, strain GIM3, stronger effect = lower value
# [21] = S. cerevisiae deletion strains, locus YNL298W, strain CLA4 (second series), stronger effect = lower value
# [22] = S. cerevisiae deletion strains, locus YNL322C, strain KRE1, stronger effect = lower value
# [23] = S. cerevisiae deletion strains, locus YNR030W, strain Alg12, stronger effect = lower value
# [24] = S. cerevisiae deletion strains, locus YPL055C, strain LGE1, stronger effect = lower value
# [25] = S. cerevisiae deletion strains, locus YPL241C, strain CIN2, stronger effect = lower value
# [26] = S. cerevisiae deletion strains, locus YPR135W, strain CTF4, stronger effect = lower value
compound,measurement,setting,value
CCN1CN=C(SCc2ccc(C)cc2)NC1,normalized growth,[1],0.986
same,normalized growth,[2],0.992
same,normalized growth,[3],0.991
same,normalized growth,[4],1
same,normalized growth,[5],0.932
same,normalized growth,[6],0.997
same,normalized growth,[7],0.983
same,normalized growth,[8],1
same,normalized growth,[9],0.915
same,normalized growth,[10],0.968
same,normalized growth,[11],0.976
same,normalized growth,[12],0.986
same,normalized growth,[13],0.977
same,normalized growth,[14],0.977
same,normalized growth,[15],0.997
same,normalized growth,[16],0.974
same,normalized growth,[17],0.998
same,normalized growth,[18],0.994
same,normalized growth,[19],0.974
same,normalized growth,"S. cerevisiae deletion strains, locus YMR307W, strain GAS1, stronger effect = lower value",1.05
same,normalized growth,[20],0.98
same,normalized growth,[21],0.975
same,normalized growth,[22],0.994
same,normalized growth,[23],0.986
same,normalized growth,[24],0.947
same,normalized growth,[25],0.978
same,normalized growth,[26],0.904
COc1cc(NC(=O)NS(=O)(=O)c2ccc(C)cc2)cc(C(F)(F)F)c1,normalized growth,[1],0.991
same,normalized growth,[2],0.995
same,normalized growth,"S. cerevisiae deletion strains, locus YCL061C, strain MRC1, stronger effect = lower value",0.987
same,normalized growth,[3],0.99
same,normalized growth,[4],1
same,normalized growth,[5],0.91
same,normalized growth,[6],1.02
same,normalized growth,[7],0.995
same,normalized growth,[8],0.996
same,normalized growth,[9],1.1
same,normalized growth,[10],0.994
same,normalized growth,[11],0.998
same,normalized growth,[12],0.965
same,normalized growth,[13],0.925
same,normalized growth,[14],0.999
same,normalized growth,[15],1.05
same,normalized growth,[16],0.907
same,normalized growth,[17],1.01
same,normalized growth,[18],0.997
same,normalized growth,[19],1
same,normalized growth,[20],0.995
same,normalized growth,[21],1.03
same,normalized growth,[22],0.986
same,normalized growth,[23],1.03
same,normalized growth,"S. cerevisiae deletion strains, locus YOL006C, strain TOP1, stronger effect = lower value",1.06
same,normalized growth,[24],0.966
same,normalized growth,[25],1.11
same,normalized growth,[26],1.02
same,normalized growth,"S. cerevisiae strains, strain wild type, stronger effect = lower value",1
COc1cc(NC(=S)Nc2ccccc2OC(F)(F)F)cc(C(F)(F)F)c1,normalized growth,"S. cerevisiae deletion strains, locus YAR019C, strain CDC15, stronger effect = lower value",0.969
same,normalized growth,"S. cerevisiae deletion strains, locus YBL105C, strain PKC1, stronger effect = lower value",0.977
same,normalized growth,"S. cerevisiae deletion strains, locus YBR135W, strain CKS1, stronger effect = lower value",0.977
same,normalized growth,"S. cerevisiae deletion strains, locus YBR136W, strain MEC1, stronger effect = lower value",0.975
same,normalized growth,"S. cerevisiae deletion strains, locus YBR160W, strain CDC28, stronger effect = lower value",0.972
same,normalized growth,"S. cerevisiae deletion strains, locus YDL017W, strain CDC7, stronger effect = lower value",0.982
same,normalized growth,"S. cerevisiae deletion strains, locus YDL028C, strain MPS1, stronger effect = lower value",0.962
same,normalized growth,[3],0.99
same,normalized growth,"S. cerevisiae deletion strains, locus YDL108W, strain KIN28, stronger effect = lower value",0.965
same,normalized growth,"S. cerevisiae deletion strains, locus YDL132W, strain cdc53, stronger effect = lower value",0.974
same,normalized growth,"S. cerevisiae deletion strains, locus YDL214C, strain PRR2, stronger effect = lower value",0.937
same,normalized growth,"S. cerevisiae deletion strains, locus YDR052C, strain DBF4, stronger effect = lower value",0.991
same,normalized growth,"S. cerevisiae deletion strains, locus YDR054C, strain cdc34, stronger effect = lower value",0.975
same,normalized growth,"S. cerevisiae deletion strains, locus YDR226W, strain ADK1, stronger effect = lower value",0.977
same,normalized growth,"S. cerevisiae deletion strains, locus YDR477W, strain SNF1, stronger effect = lower value",0.945
same,normalized growth,"S. cerevisiae deletion strains, locus YER123W, strain YCK3, stronger effect = lower value",0.931
same,normalized growth,"S. cerevisiae deletion strains, locus YER133W, strain GLC7, stronger effect = lower value",0.948
same,normalized growth,"S. cerevisiae deletion strains, locus YFL009W, strain cdc4, stronger effect = lower value",0.967
same,normalized growth,"S. cerevisiae deletion strains, locus YFL029C, strain CAK1, stronger effect = lower value",0.962
same,normalized growth,"S. cerevisiae deletion strains, locus YFR003C, strain YPI1, stronger effect = lower value",0.987
same,normalized growth,"S. cerevisiae deletion strains, locus YFR019W, strain FAB1, stronger effect = lower value",0.983
same,normalized growth,"S. cerevisiae deletion strains, locus YFR028C, strain CDC14, stronger effect = lower value",0.969
same,normalized growth,"S. cerevisiae deletion strains, locus YGR040W, strain KSS1, stronger effect = lower value",0.951
same,normalized growth,"S. cerevisiae deletion strains, locus YGR052W, strain FMP48, stronger effect = lower value",0.994
same,normalized growth,"S. cerevisiae deletion strains, locus YGR092W, strain DBF2, stronger effect = lower value",0.962
same,normalized growth,[9],0.824 (active)
same,normalized growth,"S. cerevisiae deletion strains, locus YHR079C, strain IRE1, stronger effect = lower value",0.985
same,normalized growth,"S. cerevisiae deletion strains, locus YHR082C, strain KSP1, stronger effect = lower value",0.972
same,normalized growth,"S. cerevisiae deletion strains, locus YHR205W, strain SCH9, stronger effect = lower value",0.922
same,normalized growth,"S. cerevisiae deletion strains, locus YIL147C, strain SLN1, stronger effect = lower value",0.961
same,normalized growth,"S. cerevisiae deletion strains, locus YJL095W, strain BCK1, stronger effect = lower value",0.956
same,normalized growth,"S. cerevisiae deletion strains, locus YJL128C, strain PBS2, stronger effect = lower value",0.929
same,normalized growth,"S. cerevisiae deletion strains, locus YJL157C, strain FAR1, stronger effect = lower value",0.962
same,normalized growth,"S. cerevisiae deletion strains, locus YJR016C, strain ILV3, stronger effect = lower value",0.989
same,normalized growth,"S. cerevisiae deletion strains, locus YJR066W, strain TOR1 (second series), stronger effect = lower value",1
same,normalized growth,"S. cerevisiae deletion strains, locus YJR066W, strain TOR1, stronger effect = lower value",0.926
same,normalized growth,"S. cerevisiae deletion strains, locus YKL048C, strain ELM1, stronger effect = lower value",0.971
same,normalized growth,"S. cerevisiae deletion strains, locus YKL067W, strain YNK1, stronger effect = lower value",0.926
same,normalized growth,"S. cerevisiae deletion strains, locus YKL101W, strain HSL1, stronger effect = lower value",0.937
same,normalized growth,"S. cerevisiae deletion strains, locus YKL193C, strain SDS22, stronger effect = lower value",0.977
same,normalized growth,"S. cerevisiae deletion strains, locus YKL203C, strain TOR2, stronger effect = lower value",1.03
same,normalized growth,"S. cerevisiae deletion strains, locus YLR113W, strain HOG1, stronger effect = lower value",0.886
same,normalized growth,"S. cerevisiae deletion strains, locus YLR133W, strain CKI1, stronger effect = lower value",0.96
same,normalized growth,"S. cerevisiae deletion strains, locus YLR403W, strain SFP1, stronger effect = lower value",0.968
same,normalized growth,"S. cerevisiae deletion strains, locus YML070W, strain DAK1, stronger effect = lower value",0.94
same,normalized growth,"S. cerevisiae deletion strains, locus YMR001C, strain CDC5, stronger effect = lower value",0.959
same,normalized growth,"S. cerevisiae deletion strains, locus YMR205C, strain PFK2 (second series), stronger effect = lower value",0.962
same,normalized growth,"S. cerevisiae deletion strains, locus YMR277W, strain FCP1, stronger effect = lower value",0.954
same,normalized growth,"S. cerevisiae deletion strains, locus YNL006W, strain LST8, stronger effect = lower value",0.978
same,normalized growth,"S. cerevisiae deletion strains, locus YNL020C, strain ARK1, stronger effect = lower value",0.965
same,normalized growth,"S. cerevisiae deletion strains, locus YNL161W, strain CBK1, stronger effect = lower value",0.977
same,normalized growth,"S. cerevisiae deletion strains, locus YNL183C, strain NPR1, stronger effect = lower value",1.01
same,normalized growth,"S. cerevisiae deletion strains, locus YNL207W, strain RIO2, stronger effect = lower value",0.985
same,normalized growth,"S. cerevisiae deletion strains, locus YNL222W, strain SSU72, stronger effect = lower value",0.965
same,normalized growth,"S. cerevisiae deletion strains, locus YNL307C, strain MCK1 (second series), stronger effect = lower value",0.956
same,normalized growth,"S. cerevisiae deletion strains, locus YOL078W, strain AVO1, stronger effect = lower value",0.97
same,normalized growth,"S. cerevisiae deletion strains, locus YOL136C, strain PFK27, stronger effect = lower value",0.935
same,normalized growth,"S. cerevisiae deletion strains, locus YOR061W, strain CKA2, stronger effect = lower value",0.962
same,normalized growth,"S. cerevisiae deletion strains, locus YOR119C, strain RIO1, stronger effect = lower value",0.964
same,normalized growth,"S. cerevisiae deletion strains, locus YOR231W, strain MKK1, stronger effect = lower value",0.945
same,normalized growth,"S. cerevisiae deletion strains, locus YOR329C, strain SCD5, stronger effect = lower value",0.99
same,normalized growth,"S. cerevisiae deletion strains, locus YPL031C, strain PHO85, stronger effect = lower value",0.957
same,normalized growth,"S. cerevisiae deletion strains, locus YPL153C, strain RAD53, stronger effect = lower value",0.952
same,normalized growth,"S. cerevisiae deletion strains, locus YPL204W, strain HRR25, stronger effect = lower value",0.957
same,normalized growth,"S. cerevisiae deletion strains, locus YPL209C, strain IPL1, stronger effect = lower value",0.976
same,normalized growth,"S. cerevisiae deletion strains, locus YPL256C, strain CLN2, stronger effect = lower value",0.927
same,normalized growth,"S. cerevisiae deletion strains, locus YPR025C, strain CCL1, stronger effect = lower value",0.984
same,normalized growth,"S. cerevisiae deletion strains, locus YPR106W, strain ISR1, stronger effect = lower value",0.974
same,normalized growth,"S. cerevisiae deletion strains, locus YPR111W, strain DBF20, stronger effect = lower value",0.953
same,normalized growth,"S. cerevisiae deletion strains, strain NNK1, stronger effect = lower value",0.974
same,normalized growth,"S. cerevisiae deletion strains, strain TSCII, stronger effect = lower value",0.97
